Source: ChEMBL document CHEMBL4513216, “Probing the Open Global Health Chemical Diversity Library for Multistage-Active Starting Points for Next-Generation Antimalarials” (ACS Infect Dis, 2020)
Out of some 65,000 compounds screened, about 2,100 (3.2%) showed an effect of 50% or more. The median lay at about -52%. The full list was thinned out, with strong results kept by preference.

Each compound was assayed on Plasmodium falciparum (assay: Screen against P. falciparum Asexual Blood Stage (ABS), at 5uM). Conditions: tested at 5 uM.
Assay type: functional, Dd2

SMILES	INHIBITION [%]
Cc1ccc(CN2CCOCC3(C2)CN(c2ccc(C)s2)C(=O)CO3)o1 (stereo unspecified)	-71.8
N#Cc1ccc(F)c(CN2CCCC2Cn2cccn2)c1 (stereo unspecified)	-15.1
O=C(CN1CCOc2ccc(Cl)cc21)NCCCn1ccnc1	-30.7
Cc1cc(C(=O)NCCN2CCCC(C)C2)nn1C (stereo unspecified)	-67.5
Cc1ccc2c(c1)OCCCC2NCc1nccn1Cc1ccccc1 (stereo unspecified)	-13.4
O=S(=O)(C1CC1)N1CCn2cc(CNc3ccccn3)nc2C1	-76
Cc1ccc(CNCc2c[nH]nc2C(C)(C)C)c(OC2CCOC2)c1 (stereo unspecified)	57
O=C(C[C@@H]1COC[C@H]2CN(CC3CCOCC3)C[C@@H]12)N1CCCCO1	-22.4
CN(C(=O)Cn1nc(-c2ccccc2)ccc1=O)C1CCS(=O)(=O)C1 (stereo unspecified)	-30.2
O=C1CC(c2ccncc2)C2(CCN(C(=O)c3cccs3)CC2)N1 (stereo unspecified)	-50.7
COc1c(CNCc2ccc(Cn3cccn3)cc2)c(C)nn1C	14.8
CN(C)C(=O)N1CCC(c2nc3ccc(-c4ccccc4)cn3n2)CC1	-52.3
O=C(NC1CCN(c2ncccc2F)C1)c1cccc(-n2ccnc2)c1 (stereo unspecified)	-41.7
CC1CCN(S(=O)(=O)c2cccn(CC(=O)NC(C)(C)C)c2=O)CC1	-129
Cc1ccc(C(=O)NCc2ccnc(N3CCN(C)CC3)c2)cn1	-38.9
CCn1c(=O)nc(N)c2c(-c3ccc(OC)cc3)csc21	-67.6
O=C(CCc1ccsc1)NCC1CCN(Cc2cccs2)CC1	59.5
Cn1c(CN2CC[C@](C)(O)C(C)(C)C2)cc2ccccc21	-28.6
COCCN1CCOCC2(CCCN(Cc3cccc(F)c3)C2)C1 (stereo unspecified)	9.71
CCn1c(CN2CCN(CCO)CC2)nc2c(F)cccc21	10.6
CN(Cc1cccnc1)[C@@H]1CN(Cc2ccccn2)[C@@H]2CCCO[C@H]12	50.8
CCc1noc(CN(CC)Cc2cc3ccc(F)cc3[nH]c2=O)n1	-9.14
CC(=O)Cn1c(C)cc(=O)c2cc(F)ccc21	-152
CCc1ccccc1Nc1noc2c1CN(C(=O)CNC(C)=O)CC2	45.1
COC[C@]1(O)CCN(C2CCN(c3ccc(F)c(F)c3)CC2)CC1(C)C	63.1
Cn1cc(CN2CCCC3(COCCN(Cc4c[nH]nn4)C3)C2)cn1 (stereo unspecified)	-58.4

SMILES	INHIBITION [%]
COCCNC(=O)Nc1ccc(-n2cncn2)c(F)c1	-29
COc1ccc(Cn2nnnc2SCC2CCCN(C)C2)cc1 (stereo unspecified)	59.9
Cn1nc(CNC(=O)c2ccc3nsnc3c2)c2c1CCOC2	-37.5
CN1CCN(Cc2ccncc2)C(=O)C12CCN(c1nccs1)CC2	-78.4
CCn1c(CN(C)Cc2cnc(C)s2)nc2cc(F)ccc21	-16.6
O=C(CO)N1CCCC2(CCN(c3ccsc3)C2=O)C1 (stereo unspecified)	-104
CN(C)S(=O)(=O)N1CCCC(c2cccc(Cc3ccc(F)cc3)n2)C1 (stereo unspecified)	-107
CCN1CCC(CNS(=O)(=O)N2CCc3ccccc3C2)C1 (stereo unspecified)	53.9
O=C1N(Cc2cccc(F)c2)CCC12CCCN(c1ncc(F)cn1)C2 (stereo unspecified)	-95.8
c1cc(-c2cncnc2)cc(-c2ccn(CC3CCNC3)n2)c1 (stereo unspecified)	13.9
CC(=O)N1CCC2(CCCN(C(=O)CCN3CCCCC3)C2)C1 (stereo unspecified)	-141
O=C(Cc1ccc2c(c1)CCO2)N1CCCC1c1noc(C2CC2)n1 (stereo unspecified)	-67.5
Cc1cc(C)cc(CN2CCN(Cc3cc(C#N)n(C)c3)CC2=O)c1	18.4
O=C(Nc1nccs1)NC1CCN(Cc2ccccc2)C1 (stereo unspecified)	-9.31
Cc1ccc2c(c1)CN(C(=O)c1cccnc1)C(CN(C)C)CO2 (stereo unspecified)	29.2
CN(C(=O)NCc1ccncc1)C1CCN(c2ccccc2)C1=O (stereo unspecified)	-128
c1ccc2c(c1)cnn2CCCNC1CCOC2(CCOCC2)C1 (stereo unspecified)	68.9
CC(C#N)CSc1ccccc1NCC(=O)NC(C1CC1)C1CC1 (stereo unspecified)	56.3
Nc1cc(N2CCOCC(Cc3ccc4[nH]ccc4c3)C2)ncn1 (stereo unspecified)	-6.79
CC(C)c1nc(CN(C)C2CCN(CCNS(C)(=O)=O)C2)no1 (stereo unspecified)	-20.9
NCCC1CN(c2nc(-c3ccccc3)nc3c2CCNC3)CCO1 (stereo unspecified)	66.1
O=C(Nc1nccs1)NC1CCN(Cc2ccccc2)CC1	28.3
CCCC(=O)N1Cc2ccccc2CC2(CCN(C)C2)C1 (stereo unspecified)	8.68
O=C1CN(c2ccc(CNC(=O)Nc3nnc(C4CC4)s3)cc2)CCN1	-5.48
CC(=O)N1[C@H](CN(C)C)C[C@@H]2CN(C(=O)c3occc3C)CC[C@@H]21	55.3
Cc1ccc(C(=O)NC2CCN(C(=O)Nc3ccncc3)CC2)o1	-195

SMILES	INHIBITION [%]
Cc1cccc(C(C(=O)N(C)Cc2ccco2)N(C)C)c1 (stereo unspecified)	66.7
O=C(NC1CCN(CC2CCCC2)C1)N1CCC(OCC2CC2)CC1 (stereo unspecified)	64.5
Cn1ccnc1C(NCc1ccc(Br)cc1)c1ccccc1 (stereo unspecified)	52.2
O=C([C@@H]1COC[C@H]2CN(C3CCCC3)C[C@H]21)N1CCC(F)CC1	-68.8
COCC(=O)NCc1cc(=O)n2c(n1)CN(C)CCC2	-101
Cc1c[nH]c(CN2CCOC(c3ccc(Cl)cc3)C2)c(C)c1=O (stereo unspecified)	-11.4
CN(C)C(=O)[C@@]12CCO[C@@H]1CCN(Cc1ccc3c(c1)OCO3)C2	-52.2
Cc1nc2cc(C3CCN(Cc4ccccc4F)C3)nn2c(O)c1C (stereo unspecified)	50.3
CN(C)C(=O)CN1C(=O)CCC12CCN(Cc1cccs1)CC2	-98
CCOC(=O)[C@]12CCCN(Cc3cccs3)C[C@H]1CN(C(C)C)C2	9.63
CC(C)NC(=O)C1(Cc2ccccc2-c2cncnc2)CCCNC1 (stereo unspecified)	-14.3
CCC(C)Oc1ccc(CNCCNC(C)=O)cc1Cl (stereo unspecified)	-29.5
O=C(Cc1ccncc1)N1C[C@H]2CC[C@@H](C1)N(Cc1ccccc1)C2=O	-99.2
Cc1c(C)n(Cc2ccccn2)c2nc3c(c(N)c12)CCCC3	46.7
Cc1ccc(CN2CCC3(CCCN(Cc4ccc(F)c(F)c4)C3)C2)o1 (stereo unspecified)	28.1
O=C(Cc1ccco1)N1CCC2(CCOCC2COCC2CC2)CC1 (stereo unspecified)	-30.9
Cc1noc(C)c1CN1CCCC(CN(C(=O)OC(C)(C)C)C(C)C)C1 (stereo unspecified)	54.1
CCN(CC)S(=O)(=O)c1ccc(CNc2cc(C)nc(C)n2)cc1	-79.3
CC(C)COCCC(=O)NCc1cn2cc(Br)ccc2n1	-27.3
O=C(c1c(F)cc(Br)cc1F)N1CCc2cnccc21	-110
COc1ccc(Oc2cccc(C#N)n2)cc1CN1CCCC1	-20.2
c1ccc(OCCNCc2cccs2)nc1	-79.1
CNS(=O)(=O)c1ccc(CNC(=O)Nc2cn[nH]c2)cc1	-94.2
CC(O)Cc1cn(CC2CCN(c3nccc4occc34)CC2)nn1 (stereo unspecified)	-39.4
CCOc1ccc(C(=O)Nc2c(C)nc3ccccn3c2=O)cc1	-144
CCCC(C)NC1CCN(c2ccc(-n3ccnc3C)cc2)CC1 (stereo unspecified)	52.3

SMILES	INHIBITION [%]
COCC(=O)N1CCC2(CC1)CN(c1ccsc1)C(=O)CO2	-11.6
COc1ccc(CN2CCC(O)(CN3CCCCC3)C2)c(C)c1 (stereo unspecified)	67.6
Cc1cccc2c(CCNC(=O)NCCC[S+](C)[O-])c[nH]c12 (stereo unspecified)	-85.3
O=C(NCc1cccnc1)[C@H]1CC[C@@H]2[C@@H](CCN2c2ncccn2)O1	41.4
COc1ccc(CN(C)CC(O)COCc2ccccc2Cl)c(OC)c1 (stereo unspecified)	-5.65
O=C(CCNc1ncccn1)N1CCCC(n2cccn2)C1 (stereo unspecified)	-28.6
Cc1ccc(C(=O)Nc2ccc(S(=O)(=O)/N=C3\CCCN3C)cc2)s1	-13.1
CCOc1ccc(CSC(C)c2nc(C)no2)nc1 (stereo unspecified)	-173
Cc1oc(-c2cc(F)cc(F)c2)nc1CN1C[C@@H](C)NC[C@@H]1C	60.1
Cc1nc(CC(=O)N2CCn3c(nnc3C(C)C)C2)cs1	51.5
COc1cc(N2CCC3(CC(=O)N(Cc4csc(C)n4)C3)C2)ncn1 (stereo unspecified)	-10.7
CN(C)CCN1CCC(CNCc2c[nH]nc2C(C)(C)C)CC1	-15.5
COCCN(Cc1sccc1C)C(=O)COc1ccccc1O	-65.9
COCCN1CCC2(CC1)CC(NC(=O)CC1CC1)c1ccccc1O2 (stereo unspecified)	-92.9
O=C(c1ccsc1)N1C[C@@H]2CCN(c3cccnc3)C[C@@H]2C1	-7.89
COCCN1CCOCC12CCN(c1nccs1)CC2	-151
COc1ccc(C(C)CCNC2CCN(c3ccccn3)CC2)cc1 (stereo unspecified)	68.2
O=C(NCc1ccco1)[C@H]1CC[C@@H]2[C@@H](CCN2Cc2cccnc2)O1	-34.5
NCCSc1nccc(-c2cnc(C3CC3)nc2-c2ccco2)n1	-39.7
COc1ccc(-c2nc(C)cc(SCC(N)=O)n2)cc1	-104
Cc1ncc(CN(C)CC(O)c2ccc(Br)cc2)s1 (stereo unspecified)	22.6
Cc1nc(N(C)CCN(C)C)c2cnn(C)c2n1	-71.9
CN(C)C(=O)Cc1nc(CN2CCOC(Cn3cccn3)C2)cs1 (stereo unspecified)	-56
